From PubChem BioAssay (NCATS)
Records with an inconclusive call do not appear. Calls of active or inactive are those of the source. Calls follow the shape of the dose curve; as a rule, active = well fitted inhibition curve with a large enough effect; inconclusive = small, poorly fitted or top-dose-only effect; inactive = flat fitted curve, though single readings scatter.

What was measured:
Assay in all cases: qHTS profiling for inhibitors of Plasmodium falciparum proliferation (AID 504749); also: nearly all actives have a fitted effect of over 60% in size
[1] = system: AA1029; conditions: P. falciparum in erythrocytes, SYBR Green DNA, 72 h; series mostly up to 12.8 µM
Method in brief: (§1)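 Quantitative HTS: compounds pinned into medium, infected erythrocytes added (0.3% parasitemia, 2.5% hematocrit), 72 h culture at 37 C under 5% CO2. Saponin/Triton lysis with SYBR Green I, overnight RT, then fluorescence read.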

[2] = system: ATS95; conditions: P. falciparum in erythrocytes, SYBR Green DNA, 72 h; series mostly up to 12.8 µM
Method in brief: as §1

[3] = system: CP211; conditions: P. falciparum in erythrocytes, SYBR Green DNA, 72 h; series mostly up to 12.8 µM
Method in brief: as §1

[4] = system: CP217; conditions: P. falciparum in erythrocytes, SYBR Green DNA, 72 h; series mostly up to 12.8 µM
Method in brief: as §1

[5] = system: CP237; conditions: P. falciparum in erythrocytes, SYBR Green DNA, 72 h; series mostly up to 12.8 µM
Method in brief: as §1

[6] = system: CP238; conditions: P. falciparum in erythrocytes, SYBR Green DNA, 72 h; series mostly up to 12.8 µM
Method in brief: as §1

[7] = system: CP252; conditions: P. falciparum in erythrocytes, SYBR Green DNA, 72 h; series mostly up to 12.8 µM
Method in brief: as §1

[8] = system: CP260; conditions: P. falciparum in erythrocytes, SYBR Green DNA, 72 h; series mostly up to 12.8 µM
Method in brief: as §1

[9] = system: CP265; conditions: P. falciparum in erythrocytes, SYBR Green DNA, 72 h; series mostly up to 12.8 µM
Method in brief: as §1

[10] = system: CP266; conditions: P. falciparum in erythrocytes, SYBR Green DNA, 72 h; series mostly up to 28.7 µM
Method in brief: as §1

[11] = system: CP268; conditions: P. falciparum in erythrocytes, SYBR Green DNA, 72 h; series mostly up to 12.8 µM
Method in brief: as §1

[12] = system: CP269; conditions: P. falciparum in erythrocytes, SYBR Green DNA, 72 h; series mostly up to 12.8 µM
Method in brief: as §1

[13] = system: CP315; conditions: P. falciparum in erythrocytes, SYBR Green DNA, 72 h; series mostly up to 12.8 µM
Method in brief: as §1

[14] = system: CP325; conditions: P. falciparum in erythrocytes, SYBR Green DNA, 72 h; series mostly up to 12.8 µM
Method in brief: as §1

[15] = system: CP335; conditions: P. falciparum in erythrocytes, SYBR Green DNA, 72 h; series mostly up to 12.8 µM
Method in brief: as §1

[16] = system: DIV14; conditions: P. falciparum in erythrocytes, SYBR Green DNA, 72 h; series mostly up to 12.8 µM
Method in brief: as §1

[17] = system: N140; conditions: P. falciparum in erythrocytes, SYBR Green DNA, 72 h; series mostly up to 12.8 µM
Method in brief: as §1

[18] = system: PC26; conditions: P. falciparum in erythrocytes, SYBR Green DNA, 72 h; series mostly up to 12.8 µM
Method in brief: as §1

[19] = system: SC27B; conditions: P. falciparum in erythrocytes, SYBR Green DNA, 72 h; series mostly up to 12.8 µM
Method in brief: as §1

[20] = system: TAB165; conditions: P. falciparum in erythrocytes, SYBR Green DNA, 72 h; series mostly up to 12.8 µM
Method in brief: as §1

Measured: Potency

C[N+](C)(C)CC(O)CC(=O)O (stereo not given)
inactive: all assays above

CN1[C@@H]2CC[C@H]1CC(OC(=O)[C@@H](O)c1ccccc1)C2 (stereo not given in full)
inactive: all assays above

C[C@@H]1CCC[C@H](C)N1NC(=O)c1ccc(Cl)c(S(N)(=O)=O)c1
inactive: all assays above

CC(C)N1CCN(c2ccc(OC[C@@H]3CO[C@@](Cn4cncn4)(c4ccc(Cl)cc4Cl)O3)cc2)CC1
not listed: [10]
inactive: all other assays above

CN(C)CC/C=C1\c2ccccc2CSc2ccccc21
inactive: [10]
